In PubChem BioAssay AID1845225 (National Center for Advancing Translational Sciences (NCATS), 2023):
Inconclusive results are not listed. Activity calls are given as the source filed them. The call rests on the fitted dose curve; in most records, active means well fitted curve in the direction sought with a large enough effect; inconclusive means small, poorly fitted or top-dose-only effect, or effect the other way, or another doubt; inactive means no such curve, though single readings can be large or run the other way.

Test: Confirmatory redox qHTS assay for identification of artifact compounds.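 Further: 0% = DMSO and 100% = DA3003 at 10 µM.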
Conditions: Amplex Red/HRP redox cycling with DTT, fluorescence; series mostly up to 39 µM; redox activity vs DA3003: at the top concentration
Outline: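 Amplex Red (25 uM final) and HRP (250 mU/mL final) in HBSS, compound 15 min, then 250 uM DTT final 30 min, room temperature, dark; fluorescence 525/598 nm, normalized to DMSO and 10 uM DA3003, Hill fitted.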

Redox activity vs DA3003, inactive:
Cc1ccc(OCCn2c(CCNC(=O)OC(C)(C)C)nc3ccccc32)cc1 2.68%
O=S(=O)(c1ccc(Cl)cc1)N1CCC(c2ccncc2)CC1 -0.214%
COc1cc(OC)c(NC(=O)C(c2ccccc2)N2Cc3ccccc3C2=O)cc1Cl (configuration not stated) 1.62%
CCCCCOC(=O)c1[nH]c2c(c1C)C(=O)CC(c1ccco1)C2 (configuration not stated) 0.438% [at 78.4 µM]
O=C1c2ccccc2C(=O)N1c1cnc2ccccc2c1 -0.944%
O=C(CSc1nc(-c2ccccc2)[nH]c1-c1ccc(F)cc1)NC1CCCC1 -1.72%
Cc1cc2c(s1)c1cnn(Cc3cc(F)c(Cl)cc3Cl)c(=O)c1n2C -0.173%
O=C(CCC(=O)N1CCSc2ccccc21)Nc1ccc(Cl)cc1 1.2%
COc1ccc(NC(=O)N2CCc3c(sc4c3CCCC4)C2c2ccccc2OC)cc1 (configuration not stated) 0.514%
CNC(=O)c1ccc(Nc2nnc(-c3ccc(C)c(S(=O)(=O)N4CCOCC4)c3)c3ccccc23)cc1 5.76%
CCc1ccc(CN2C(=O)c3ccccc3C2C(=O)NCCc2ccc(OC)c(OC)c2)cc1 (configuration not stated) 21.1%
O=C(Nc1ccc(Cl)cc1)N1CCC(c2ccccc2)C1 (configuration not stated) -0.731%
OC[C@H]1O[C@@H]2O[C@H]3[C@H](O)[C@@H](O)[C@@H](O[C@H]4[C@H](O)[C@@H](O)[C@@H](O[C@H]5[C@H](O)[C@@H](O)[C@@H](O[C@H]6[C@H](O)[C@@H](O)[C@@H](O[C@H]7[C@H](O)[C@@H](O)[C@@H](O[C@H]1[C@H](O)[C@H]2O)O[C@@H]7CO)O[C@@H]6CO)O[C@@H]5CO)O[C@@H]4CO)O[C@@H]3CO -0.818%
Cc1cc(C)cc(-n2ccn(Cc3ccc(F)cc3)c(=O)c2=O)c1 0.558%
CC(NC(=O)CSc1nc(-c2ccccc2F)nc2cc(=O)[nH]n12)c1nc2ccccc2n1C (configuration not stated) 4.09%
CCCCCCOc1ccc(CC(=O)O)cc1 -0.0906%
Cc1ccc(OCCn2c(CCNC(=O)c3c(F)cccc3F)nc3ccccc32)cc1 0.522%
Cc1oc(-c2ccccc2)nc1CNC(=O)Nc1ccccc1 -0.859%
COc1cc2c(NC3CCN(C(C)C)CC3)nc(N3CCCN(C)CC3)nc2cc1OCCOCCN(C)C 12.3%
CC(C)c1nn2c(=O)cc(COC(=O)c3cccc(NC(=O)COc4ccc(F)cc4)c3)nc2s1 -1.08%
COc1ccc(NC(=O)N(Cc2nnc3n2CCCCC3)c2ccc(OC)c(Cl)c2)cc1 9.26%
Cc1cc(C)cc(NC(=O)CSc2cc(C)[nH]c(=O)n2)c1 0.365%
COc1cccc(-c2nc(SCC(=O)Nc3ccc4c(c3)OCO4)c(-c3ccccc3)[nH]2)c1 -2.58%
Cc1nc2ccc(S(=O)(=O)N(CC(=O)Nc3ccc(F)cc3F)Cc3ccccc3)cc2s1 5.1%
COc1ccc(NC(=O)C(Cc2ccccc2)n2cccc2)c(OC)c1 (configuration not stated) -0.936%
COc1ccc(Cn2c(C(=O)O)c(CNC3CCCC3)c3ccc(C)cc32)cc1 3.9%
C[C@@H]1CC2C3CCC4=CC(=O)C=C[C@]4(C)[C@@]3(F)C(O)C[C@]2(C)[C@@]1(O)C(=O)COC(=O)c1cccc(S(=O)(=O)O)c1 (some centres not stated) 5.29%
